Results published in the OligoGym collection.

target: APOA4; assay: pooled miR-30 sensor sort-seq; sequence = guide strand; settings: shRNA
Also: reference of the scale not given here.

| Sequence | sensor-assay potency score (higher = more potent) |
| --- | --- |
| TTCTTCATCTGGAAGGTCAGGC | 0.31 |
| TTGAAGGTGCTGAAGAAGGAGT | -1.02 |
| AAGTAGTCCCACATCACCGTGG | -0.243 |
| TCTTCTGCAGGTCACCTGCGTA | -1.37 |
| TCGATCTTGGCCTTGAGCTCGT | -0.264 |
| TGAAGTAGTCCCACATCACCGT | -0.0577 |

target: APOBEC1; assay: as above; settings: shRNA

| Sequence | sensor-assay potency score (higher = more potent) |
| --- | --- |
| TAAAATTAACTTCCACGTGATT | -0.973 |
| TAATCTGAATAGTTACTCCACT | -0.77 |
| TATAAAATTAACTTCCACGTGA | 0.0953 |
| TTTAGTGGGTCATCATTGCTTG | -0.449 |
| TTGATTTCGTAGAGCAGACAGG | -1.09 |
| TTTTTATAAAATTAACTTCCAC | -0.469 |
| TTTTGTTGATCCATGTGCCAAA | -1.26 |
| TAGAAGACGTCAAACTCCCAGG | -0.81 |
| TTGAAATCTTTAAACAGGGTGG | 0.0773 |
| TGAAAATCTCTTTCTGACGTAA | -0.0382 |
| TTTTATAAAATTAACTTCCACG | -0.657 |
| TTGCCGATTTTGTTGATCCATG | -1.51 |
| TAGAGTCACACCAGGGTGCCGA | -0.942 |
| TACAACATCATCCACAGAGGTG | -0.853 |
| TAGTTGACAAAATTCCTCCAGC | 0.113 |
| TTAACTTCCACGTGATTGGTGG | 0.311 |
| AATTATGCAGTGCAGCTCCAGT | -0.901 |
| TAACAAGGTCCCTGAGACCTTG | -0.747 |
| TCCACTGTTAACAAGGTCCCTG | -0.838 |
| TTTTTGCCTGAGCTTCGCCAGA | -1.38 |
| TTTCGTAGAGCAGACAGGCCTC | -0.178 |
| TAGAATTATGCAGTGCAGCTCC | 0.275 |
| ATAATCTGAATAGTTACTCCAC | 0.108 |
| TTAAACAGGGTGGAAGACTTAG | -0.633 |
